The source of these data is PubChem BioAssay (Tox21).

Molecules are shown by their SMILES. Records with an inconclusive call do not appear. Calls of active or inactive are those of the source. The call rests on the fitted dose curve; in most records, active means well fitted cell-killing curve with a large enough effect in the repeat runs; inconclusive means weak or mixed curves, or effect the other way; inactive means flat fitted curve, though single readings scatter.

A short description of test [1]: cAMP Responsive Elements (CRE) small molecule antagonists, cell-based qHTS assay: qHTS cell viability counter screen (AID 2060913). Further: nearly all actives have a fitted effect of over 40% in size. Put shortly:
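CRE-bla HEK293T cells (2,000/well, 18 h) given compound plus NKH477 0.25 uM final for 3 h at 37C; viability counter-screen by CellTiter-Glo luminescence in same wells after 30 min.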

Test [2] in a line: cAMP Responsive Elements (CRE) small molecule agonists, cell-based qHTS assay: qHTS cell viability counter screen (AID 2060914). Further: nearly all actives have a fitted effect of over 50% in size. The procedure, abridged:
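In the same wells as the reporter read, viability of CRE-bla HEK 293T cells was quantified by CellTiter-Glo luminescence after a 3 h compound exposure.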
For orientation: Quantitative high-throughput screening tests each substance at several concentrations.
On the % scale 0 is the no-effect control and ±100 the full control effect.

Regarding `N#CCC(=O)NN`, the Potency entry in test [1] and in test [2] was “inactive” in each case.

Consider `Cn1c(=O)c2[nH]cnc2n(C)c1=O`, for which the Potency entry in test [1] and in test [2] was “inactive” in each case.

As to `CO[Si](C)(OC)c1ccccc1`, the Potency result in test [1] and in test [2] was “inactive” in each case.

Take `NC[C@H]1O[C@H](O[C@H]2[C@H](O[C@@H]3O[C@H](CO)[C@@H](O)[C@H]3O)C(O)[C@H](N)C[C@@H]2N)[C@H](N)[C@@H](O)[C@@H]1O` (some centres undefined): the viability change, negative = cytotoxic in test [1] is 2.15% [at 8.39 µM] (inactive). In addition, the activity change, negative = cytotoxicity in test [2] was 13.8% [at 8.39 µM] (inactive).

As for `COc1ccccc1N=Nc1c(S(=O)(=O)O)cc2cc(S(=O)(=O)O)cc(NC(C)=O)c2c1O`, the Potency entry in test [1] and in test [2] was “inactive” in each case.

On to `Cc1ccc(N=Nc2c(O)ccc3ccccc23)c(C)c1`, for which the Potency result in test [1] and in test [2] was “inactive” each time.

For the compound `CC(C)CCCCCOC(=O)CCS`, the Potency result in test [1] and in test [2] was “inactive” throughout.

On to `CC(=O)OCC(=O)Nc1cc(C#N)cc(NC(=O)COC(C)=O)c1Cl`, for which the Potency entry in test [1] and in test [2] was “inactive” in each case.

For `CN(C)C=O`, the Potency result in test [1] and in test [2] was “inactive” each time.

`CCCCCC/C=C/CCCCCCCC(=O)O`: the Potency result in test [1] and in test [2] was “inactive” throughout.

With `Nc1c(N=Nc2ccc(-c3ccc(N=Nc4cc(S(=O)(=O)O)c5ccccc5c4N)cc3)cc2)cc(S(=O)(=O)O)c2ccccc12`, the Potency entry in test [1] and in test [2] was “inactive” each time.

As for `CC(=O)c1ccc(O)c(C(N)=O)c1`, the Potency entry in test [1] and in test [2] was “inactive” each time.

On to `CC(CO)(CO)[N+](=O)[O-]`, for which the Potency entry in test [1] and in test [2] was “inactive” throughout.

With `CCCCCCCCCCCCCCCCCC#N`, the Potency entry in test [1] and in test [2] was “inactive” in each case.

Regarding `COc1c2ccoc2cc2oc(=O)ccc12`, the Potency result in test [1] and in test [2] was “inactive” each time.

For the compound `N=C1N=C(N)c2ccccc21`, the Potency entry in test [1] and in test [2] was “inactive” in each case.

For `CCCCCCCCCCC`, the Potency result in test [1] and in test [2] was “inactive” in each case.

Turning to `CC(=O)Oc1ccc([N+](=O)[O-])cc1CCl`, the Potency entry in test [1] and in test [2] was “inactive” throughout.

As to `Cc1c(N)c(=O)n(-c2ccccc2)n1C`, the Potency entry in test [1] and in test [2] was “inactive” throughout.

On to `CN/C(=C\[N+](=O)[O-])NCCSCc1ccc(CN(C)C)o1`, for which the Potency result in test [1] and in test [2] was “inactive” throughout.

For `Cc1nc(Nc2ncc(C(=O)Nc3c(C)cccc3Cl)s2)cc(N2CCN(CCO)CC2)n1`, the Potency entry in test [1] and in test [2] was “inactive” each time.

`CCCCOC(=O)CCS`: the Potency result in test [1] and in test [2] was “inactive” in each case.

Turning to `COC(C)CCO` (centres undefined), the Potency result in test [1] and in test [2] was “inactive” each time.

As to `CC/C=C\CCOC(C)OCC` (centres undefined), the Potency result in test [1] and in test [2] was “inactive” throughout.

On to `O=C(c1ccccc1O)c1ccccc1O`, for which the Potency result in test [1] and in test [2] was “inactive” in each case.

With `CC(Cl)COP(=O)(OCC(C)Cl)OCC(C)Cl` (centres undefined), the Potency result in test [1] and in test [2] was “inactive” throughout.

In the case of `CC(=O)OCC[N+](C)(C)C`, the Potency entry in test [1] and in test [2] was “inactive” throughout.

`CNC(=S)NC`: the Potency result in test [1] and in test [2] was “inactive” throughout.

Take `CCOc1ccc(Cc2nccc3cc(OCC)c(OCC)cc23)cc1OCC`: the Potency entry in test [1] and in test [2] was “inactive” throughout.

As for `O=C1Cc2ccccc2N1c1c(Cl)cccc1Cl`, the Potency entry in test [1] and in test [2] was “inactive” throughout.

With `O=C(O)CC(C(=O)O)C(CC(=O)O)C(=O)O` (centres undefined), the Potency entry in test [1] and in test [2] was “inactive” throughout.

On to `CC(C(=O)O)c1ccc2c(c1)[nH]c1ccc(Cl)cc12` (centres undefined), for which the Potency entry in test [1] and in test [2] was “inactive” each time.

Regarding `CCCCCCOC(=O)c1ccccc1`, the Potency result in test [1] and in test [2] was “inactive” throughout.

Regarding `C/C=C1/CC2C=CC1C2` (centres undefined), the Potency entry in test [1] and in test [2] was “inactive” throughout.

With `N#CSCC(=O)O`, the Potency entry in test [1] and in test [2] was “inactive” throughout.

Consider `COc1ccc(C(=O)c2ccc(OC)cc2O)c(O)c1`, for which the Potency entry in test [1] and in test [2] was “inactive” in each case.

For `C(/C=C/C=C/Nc1ccccc1)=Nc1ccccc1`, the Potency result in test [1] and in test [2] was “inactive” each time.

For the compound `OCCOCCOCCO`, the Potency entry in test [1] and in test [2] was “inactive” throughout.

Consider `NC(=O)Nc1nc2ccccc2[nH]1`, for which the Potency result in test [1] and in test [2] was “inactive” throughout.

With `CC(C)(C)NSc1nc2ccccc2s1`, the Potency result in test [1] and in test [2] was “inactive” throughout.

For `C=CC1CC2C=CC1C2` (centres undefined), the Potency entry in test [1] and in test [2] was “inactive” each time.

On to `NCCO`, for which the Potency result in test [1] and in test [2] was “inactive” in each case.

As for `O=C1c2c(O)ccc(O)c2C(=O)c2c(NCCNCCO)ccc(NCCNCCO)c21`, the Potency entry in test [1] and in test [2] was “inactive” in each case.

With `O[C@@H]([C@H](O)[C@H](O)CBr)[C@H](O)CBr`, the Potency entry in test [1] and in test [2] was “inactive” throughout.

On to `c1cc(N(CC2CO2)CC2CO2)ccc1Cc1ccc(N(CC2CO2)CC2CO2)cc1` (centres undefined), for which the Potency result in test [1] and in test [2] was “inactive” each time.

As to `C=CC/C=C/C/C=C/C/C=C/C`, the Potency result in test [1] and in test [2] was “inactive” each time.

In the case of `O=C(O)c1[nH]n(-c2ccc(S(=O)(=O)O)cc2)c(=O)c1N=Nc1ccc(S(=O)(=O)O)cc1`, the Potency result in test [1] and in test [2] was “inactive” each time.

As to `Nc1nnc(-c2cccc(Cl)c2Cl)c(N)n1`, the Potency result in test [1] and in test [2] was “inactive” each time.

As for `Nc1ccc(-c2ccc(F)cc2)cc1`, the Potency entry in test [1] and in test [2] was “inactive” throughout.

As to `COc1ccc([N+](=O)[O-])cc1N`, the Potency result in test [1] and in test [2] was “inactive” throughout.

In the case of `CCCC(=O)OC(=O)CCC`, the Potency result in test [1] and in test [2] was “inactive” each time.

On to `NC(=O)c1ccccc1[N+](=O)[O-]`, for which the Potency result in test [1] and in test [2] was “inactive” each time.

Consider `COc1ccc(-c2cc(C(F)F)nn2-c2ccc(S(N)(=O)=O)cc2)cc1F`, for which the Potency entry in test [1] and in test [2] was “inactive” in each case.

In the case of `CC(C)c1ccc2ncccc2c1`, the Potency entry in test [1] and in test [2] was “inactive” throughout.

Take `O=C(Nc1ccc([N+](=O)[O-])cc1)Nc1ccc([N+](=O)[O-])cc1` (tested in a mixture with another compound): the Potency result in test [1] and in test [2] was “inactive” each time.

With `CCCOC(=O)NCCCN(C)C`, the Potency entry in test [1] and in test [2] was “inactive” each time.

Consider `Cc1nnc(C(=O)NC(C)(C)c2nc(C(=O)NCc3ccc(F)cc3)c(O)c(=O)n2C)o1`, for which the Potency entry in test [1] and in test [2] was “inactive” throughout.
